This note sets out measurements from PubChem BioAssay AID1159580 (chemical genetic matrix, 2015).

Several values for one entry are separate records, joined by “and”; a condition that tells them apart may be missing. Equal values may be shown once. The campaign covered roughly 5,500 compounds. About 2,000 (36%) were called active. About 18% were inconclusive and are not listed. This is one part of the list. Unmarked numbers belong to inactive results. Cut-off read from the data, not from the text of the source: active = normalized growth mostly below about 0.91 (no sharp cut-off); inconclusive = no clear call, values can overlap the other calls; inactive = mostly above about 0.92.

The assay can be described thus: chemical genetic growth profiling, strain panel (AID 1159580).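 Note: tested at 20 µM; growth read once vehicle control cultures reached saturation at 30 °C; 1 = growth at the plate median or of vehicle wells; lower values mean less growth of the strain.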 The conditions noted are these: growth OD.
The mark [1] stands for this setting: S. cerevisiae deletion strains, locus YDR150W, strain NUM1, active compounds read low.
Setting [2] is: S. cerevisiae deletion strains, locus YJR075W, strain HOC1, active compounds read low.
Where [3] appears, read: S. cerevisiae deletion strains, locus YMR263W, strain SAP30, active compounds read low.
The mark [4] stands for this setting: S. cerevisiae deletion strains, locus YHR030C, strain SLT2, active compounds read low.
[5] abbreviates: S. cerevisiae deletion strains, locus YHR079C, strain IRE1, active compounds read low.
[6] abbreviates: S. cerevisiae deletion strains, locus YJL095W, strain BCK1, active compounds read low.
Setting [7] is: S. cerevisiae deletion strains, locus YJR066W, strain TOR1, active compounds read low.
Setting [8] is: S. cerevisiae deletion strains, locus YLR113W, strain HOG1, active compounds read low.
Where [9] appears, read: S. cerevisiae deletion strains, locus YNL183C, strain NPR1, active compounds read low.
The mark [10] stands for this setting: S. cerevisiae deletion strains, locus YOR231W, strain MKK1, active compounds read low.
The mark [11] stands for this setting: S. cerevisiae deletion strains, locus YPL256C, strain CLN2, active compounds read low.

Consider `C[N+](C)(C)CCO`, for which the normalized growth was 1.04 (S. cerevisiae deletion strains, locus YAL040C, strain CLN3, active compounds read low); 1.02 (S. cerevisiae deletion strains, locus YCL061C, strain MRC1 (second series), active compounds read low); 1.05 under setting [1]; 0.998 (S. cerevisiae deletion strains, locus YER002W, strain NOP16, active compounds read low); 1.06 (S. cerevisiae deletion strains, locus YGR229C, strain SMI1, active compounds read low); 1.09 [resistant] (active) under setting [2]. Further, the normalized growth was 1.01 under setting [3]; 1.02 (S. cerevisiae deletion strains, locus YNL175C, strain NOP13, active compounds read low); 0.996 (S. cerevisiae deletion strains, locus YNL197C, strain WHI3, active compounds read low); 1.01 (S. cerevisiae deletion strains, locus YNL224C, strain SQS1, active compounds read low); 1.08 (S. cerevisiae deletion strains, locus YOR083W, strain WHI5 (second series), active compounds read low).
Consider `O=P(O)(O)C(O)(Cc1cccnc1)P(=O)(O)O`, for which the normalized growth under setting [4] is 0.969; the normalized growth under setting [5] is 0.963; the normalized growth under setting [6] is 0.969; the normalized growth under setting [7] is 0.936; the normalized growth under setting [8] is 0.919; the normalized growth under setting [9] was 0.897. The normalized growth by setting is: under setting [10], 0.966; under setting [11], 0.933.
With `S=C(NCc1ccccc1)Nc1ccc(Cl)c(Cl)c1`, the normalized growth is 0.884 (active) (S. cerevisiae deletion strains, locus YAL013W, strain DEP1, active compounds read low); 0.948 (S. cerevisiae deletion strains, locus YBR229C, strain ROT2, active compounds read low); 0.866 (active) (S. cerevisiae deletion strains, locus YCL061C, strain MRC1, active compounds read low); 0.935 (S. cerevisiae deletion strains, locus YDL101C, strain DUN1, active compounds read low); 0.917 under setting [1]; 0.835 (active) (S. cerevisiae deletion strains, locus YEL061C, strain CIN8, active compounds read low). In addition, the normalized growth (S. cerevisiae deletion strains, locus YGR052W, strain FMP48, active compounds read low) is 0.878; the normalized growth (S. cerevisiae deletion strains, locus YGR078C, strain PAC10, active compounds read low) was 0.9 (active); the normalized growth under setting [4] was 0.382 (active) and 0.745 (active); the normalized growth under setting [5] is 0.861 (active); the normalized growth (S. cerevisiae deletion strains, locus YHR082C, strain KSP1, active compounds read low) is 0.839; the normalized growth (S. cerevisiae deletion strains, locus YHR087W, strain rtc3, active compounds read low) was 0.964. Further, the normalized growth is 0.841 under setting [6]; 0.891 (active) (S. cerevisiae deletion strains, locus YJL187C, strain SWE1, active compounds read low); 0.978 (S. cerevisiae deletion strains, locus YJR043C, strain POL32, active compounds read low); 0.845 under setting [7]; 0.897 under setting [2]; 0.807 (S. cerevisiae deletion strains, locus YKL171W, strain NNK1, active compounds read low). In addition, the normalized growth reads like this: (S. cerevisiae deletion strains, locus YKL190W, strain CNB1, active compounds read low) 0.68 (active); (S. cerevisiae deletion strains, locus YKL203C, strain TOR2, active compounds read low) 0.803 (active); (S. cerevisiae deletion strains, locus YLR039C, strain RIC1, active compounds read low) 0.482 (active); (S. cerevisiae deletion strains, locus YLR058C, strain SHM2 (second series), active compounds read low) 0.938; (S. cerevisiae deletion strains, locus YLR085C, strain ARP6, active compounds read low) 0.332 (active); under setting [8], 1.06. Besides, the normalized growth reads like this: (S. cerevisiae deletion strains, locus YLR262C, strain YPT6, active compounds read low) 0.701 (active); (S. cerevisiae deletion strains, locus YML094W, strain GIM5, active compounds read low) 0.677 (active); (S. cerevisiae deletion strains, locus YMR219W, strain ESC1, active compounds read low) 0.962; under setting [3], 0.846 (active); (S. cerevisiae deletion strains, locus YNL153C, strain GIM3, active compounds read low) 0.907 (active); under setting [9], 0.846. Further, the normalized growth runs as follows: (S. cerevisiae deletion strains, locus YNL207W, strain RIO2, active compounds read low) 0.829; (S. cerevisiae deletion strains, locus YNL298W, strain CLA4 (second series), active compounds read low) 0.548 (active); (S. cerevisiae deletion strains, locus YNL322C, strain KRE1, active compounds read low) 0.977; (S. cerevisiae deletion strains, locus YNR030W, strain Alg12, active compounds read low) 0.701 (active); (S. cerevisiae deletion strains, locus YOL006C, strain TOP1, active compounds read low) 0.251 (active); (S. cerevisiae deletion strains, locus YOR119C, strain RIO1, active compounds read low) 0.77. In addition, the normalized growth runs as follows: under setting [10], 0.862; (S. cerevisiae deletion strains, locus YPL055C, strain LGE1, active compounds read low) 0.689 (active); (S. cerevisiae deletion strains, locus YPL241C, strain CIN2, active compounds read low) 0.691 (active); under setting [11], 0.916; (S. cerevisiae deletion strains, locus YPR135W, strain CTF4, active compounds read low) 0.471 (active); (S. cerevisiae strains, strain wild type, active compounds read low) 0.828 (active).
